Source: the supplement of paper PMC11732987, “Enantioselective OTUD7B fragment discovery through chemoproteomics screening and high-throughput optimisation” (Communications Chemistry, 2025)

Experiments:
Assay in all cases: log2 ratio of Biotin-Ahx-Ub-VS probe labelling (fragment/DMSO); higher = less target engagement (more negative = stronger competition), active = hit call of the paper (q ≤ 0.05, log2 ratio ≤ -1)
Conditions in all cases: compound concentration: 200 uM; treatment time: 3 h
OTUD6B = target: T1, OTUD6B (UniProt Q8N6M0)
T1 sequence (whole entry): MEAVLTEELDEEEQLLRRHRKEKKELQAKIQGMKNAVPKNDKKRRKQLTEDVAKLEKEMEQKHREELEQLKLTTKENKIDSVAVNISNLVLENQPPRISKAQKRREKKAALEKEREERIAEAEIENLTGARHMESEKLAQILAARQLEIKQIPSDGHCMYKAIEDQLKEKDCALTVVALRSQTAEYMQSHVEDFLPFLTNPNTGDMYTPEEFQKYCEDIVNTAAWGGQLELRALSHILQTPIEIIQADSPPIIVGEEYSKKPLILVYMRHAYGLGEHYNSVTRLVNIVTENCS
Outline: (§1)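 Labelling with Biotin-Ahx-Ub-VS (0.5 µM final, 1 h) followed a 3 h triplicate treatment of HEK293T lysate (495 µg per sample, Tris/CHAPS/IGEPAL buffer with protease inhibitors) with fragment at 200 µM or vehicle. Labelled DUBs were NeutrAvidin-enriched, digested with LysC and trypsin, and run by diaPASEF LC-MS/MS. The values, average log2 fragment/vehicle ratios by unpaired t-test, come from global-median-normalised Spectronaut label-free quantities. Proteins with ≥2 unique peptides were used.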

OTUD7B = target: T2, OTUD7B (UniProt Q6GQQ9)
T2 sequence (whole entry): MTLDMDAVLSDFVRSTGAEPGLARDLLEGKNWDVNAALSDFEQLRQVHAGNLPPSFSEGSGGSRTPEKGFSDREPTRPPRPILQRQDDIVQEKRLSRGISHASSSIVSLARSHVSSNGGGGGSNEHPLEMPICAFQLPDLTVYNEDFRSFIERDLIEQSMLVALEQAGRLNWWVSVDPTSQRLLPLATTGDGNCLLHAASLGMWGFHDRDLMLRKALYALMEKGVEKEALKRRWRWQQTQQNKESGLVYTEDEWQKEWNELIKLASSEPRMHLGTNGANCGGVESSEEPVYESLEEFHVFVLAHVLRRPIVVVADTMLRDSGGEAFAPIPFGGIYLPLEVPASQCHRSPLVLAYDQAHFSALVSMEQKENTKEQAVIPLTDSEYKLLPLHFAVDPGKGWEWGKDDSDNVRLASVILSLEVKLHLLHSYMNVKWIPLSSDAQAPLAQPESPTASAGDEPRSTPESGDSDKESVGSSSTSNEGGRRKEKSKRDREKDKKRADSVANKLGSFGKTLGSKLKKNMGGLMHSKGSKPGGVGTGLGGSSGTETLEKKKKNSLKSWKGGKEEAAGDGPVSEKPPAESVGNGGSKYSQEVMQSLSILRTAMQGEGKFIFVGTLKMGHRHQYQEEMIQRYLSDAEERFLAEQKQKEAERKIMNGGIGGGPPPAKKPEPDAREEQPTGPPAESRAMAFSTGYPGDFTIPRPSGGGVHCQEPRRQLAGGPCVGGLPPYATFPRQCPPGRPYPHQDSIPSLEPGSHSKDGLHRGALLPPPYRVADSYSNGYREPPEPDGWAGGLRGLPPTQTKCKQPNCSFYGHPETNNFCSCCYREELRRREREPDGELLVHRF
Outline: as §1

PRPF8 = PRPF8 (UniProt Q6P2Q9)
Outline: as §1

PSMD7 = target: T3, PSMD7 (UniProt P51665)
T3 sequence (whole entry): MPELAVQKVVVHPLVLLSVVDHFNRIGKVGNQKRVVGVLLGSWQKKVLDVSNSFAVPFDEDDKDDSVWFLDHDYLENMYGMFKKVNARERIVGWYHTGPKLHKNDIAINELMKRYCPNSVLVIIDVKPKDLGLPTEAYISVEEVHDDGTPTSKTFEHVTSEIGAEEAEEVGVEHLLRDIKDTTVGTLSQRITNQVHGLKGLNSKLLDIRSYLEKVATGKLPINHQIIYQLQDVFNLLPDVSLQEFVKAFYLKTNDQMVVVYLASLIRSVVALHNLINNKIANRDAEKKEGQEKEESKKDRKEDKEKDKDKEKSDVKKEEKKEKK
Outline: as §1

UCHL1 = UCHL1 (UniProt P09936)
Outline: as §1

UCHL3 = target: T4, UCHL3 (UniProt P15374)
T4 sequence (whole entry): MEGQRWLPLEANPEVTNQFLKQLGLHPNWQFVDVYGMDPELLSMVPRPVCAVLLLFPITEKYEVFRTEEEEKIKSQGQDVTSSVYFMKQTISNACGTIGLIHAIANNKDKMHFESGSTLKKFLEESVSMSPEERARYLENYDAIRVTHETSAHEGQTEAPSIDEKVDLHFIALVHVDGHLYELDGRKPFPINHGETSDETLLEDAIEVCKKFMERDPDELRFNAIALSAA
Outline: as §1

UCHL5 = target: T5, UCHL5 (UniProt Q9Y5K5)
T5 sequence (whole entry): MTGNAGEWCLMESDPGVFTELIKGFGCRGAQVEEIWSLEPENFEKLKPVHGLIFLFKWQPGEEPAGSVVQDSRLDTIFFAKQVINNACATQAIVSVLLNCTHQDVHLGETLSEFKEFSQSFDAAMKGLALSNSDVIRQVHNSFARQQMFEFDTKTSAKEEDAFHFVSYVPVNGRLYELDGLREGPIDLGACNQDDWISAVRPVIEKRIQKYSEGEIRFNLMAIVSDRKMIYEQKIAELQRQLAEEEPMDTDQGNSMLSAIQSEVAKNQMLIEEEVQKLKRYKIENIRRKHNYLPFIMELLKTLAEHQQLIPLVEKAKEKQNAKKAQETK
Outline: as §1

USP10 = USP10 (UniProt Q14694)
Outline: as §1

USP15 = target: T6, USP15 (UniProt Q9Y4E8)
T6 sequence (whole entry): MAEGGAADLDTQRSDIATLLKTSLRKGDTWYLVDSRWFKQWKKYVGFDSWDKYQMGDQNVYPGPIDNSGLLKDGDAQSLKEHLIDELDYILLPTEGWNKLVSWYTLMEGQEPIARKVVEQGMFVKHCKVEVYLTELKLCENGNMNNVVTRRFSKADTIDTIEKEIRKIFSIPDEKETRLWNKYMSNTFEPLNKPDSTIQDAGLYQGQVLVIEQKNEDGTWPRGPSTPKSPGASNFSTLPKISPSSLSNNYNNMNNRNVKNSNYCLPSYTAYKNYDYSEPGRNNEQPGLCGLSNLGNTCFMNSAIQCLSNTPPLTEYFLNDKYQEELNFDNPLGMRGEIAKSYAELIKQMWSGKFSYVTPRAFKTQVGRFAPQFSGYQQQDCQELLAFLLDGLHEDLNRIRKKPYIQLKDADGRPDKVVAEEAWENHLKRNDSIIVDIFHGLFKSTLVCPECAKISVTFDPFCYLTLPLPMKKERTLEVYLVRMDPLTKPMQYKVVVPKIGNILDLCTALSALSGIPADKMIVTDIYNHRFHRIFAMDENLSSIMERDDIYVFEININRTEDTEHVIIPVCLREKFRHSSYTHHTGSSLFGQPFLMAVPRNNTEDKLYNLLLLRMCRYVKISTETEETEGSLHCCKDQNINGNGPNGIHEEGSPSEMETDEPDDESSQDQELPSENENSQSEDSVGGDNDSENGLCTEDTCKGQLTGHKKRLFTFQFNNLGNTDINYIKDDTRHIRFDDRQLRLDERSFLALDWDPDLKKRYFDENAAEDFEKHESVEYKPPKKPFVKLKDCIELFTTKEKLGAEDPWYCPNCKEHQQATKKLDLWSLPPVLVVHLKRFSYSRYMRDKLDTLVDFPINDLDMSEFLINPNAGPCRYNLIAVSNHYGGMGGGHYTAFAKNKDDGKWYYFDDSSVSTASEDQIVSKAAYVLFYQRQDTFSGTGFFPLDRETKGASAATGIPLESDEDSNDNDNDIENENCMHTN
Outline: as §1

USP16 = USP16 (UniProt Q9Y5T5)
Outline: as §1

Measured: log2 ratio of Biotin-Ahx-Ub-VS probe labelling

Chain of USP10 (Q14694 whole entry): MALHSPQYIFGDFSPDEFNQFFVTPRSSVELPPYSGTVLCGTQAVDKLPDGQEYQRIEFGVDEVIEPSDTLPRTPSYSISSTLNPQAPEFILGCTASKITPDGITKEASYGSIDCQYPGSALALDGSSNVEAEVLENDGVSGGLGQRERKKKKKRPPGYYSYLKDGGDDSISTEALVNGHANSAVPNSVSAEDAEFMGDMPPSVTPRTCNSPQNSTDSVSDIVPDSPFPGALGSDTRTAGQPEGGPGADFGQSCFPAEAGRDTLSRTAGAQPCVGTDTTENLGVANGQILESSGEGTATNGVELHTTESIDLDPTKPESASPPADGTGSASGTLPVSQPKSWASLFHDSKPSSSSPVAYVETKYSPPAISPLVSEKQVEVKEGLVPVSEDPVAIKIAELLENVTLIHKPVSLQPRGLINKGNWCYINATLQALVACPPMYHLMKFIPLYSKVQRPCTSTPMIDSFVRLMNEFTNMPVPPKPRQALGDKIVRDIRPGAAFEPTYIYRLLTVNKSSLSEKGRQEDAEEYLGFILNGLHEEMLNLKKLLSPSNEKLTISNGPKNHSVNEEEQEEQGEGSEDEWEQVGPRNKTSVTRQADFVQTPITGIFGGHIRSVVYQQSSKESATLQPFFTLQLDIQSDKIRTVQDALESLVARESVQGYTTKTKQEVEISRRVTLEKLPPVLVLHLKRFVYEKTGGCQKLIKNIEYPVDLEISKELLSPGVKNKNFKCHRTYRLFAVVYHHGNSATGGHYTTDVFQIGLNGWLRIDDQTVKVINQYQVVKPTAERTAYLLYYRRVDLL
Chain of UCHL1 (P09936 whole entry, looked up): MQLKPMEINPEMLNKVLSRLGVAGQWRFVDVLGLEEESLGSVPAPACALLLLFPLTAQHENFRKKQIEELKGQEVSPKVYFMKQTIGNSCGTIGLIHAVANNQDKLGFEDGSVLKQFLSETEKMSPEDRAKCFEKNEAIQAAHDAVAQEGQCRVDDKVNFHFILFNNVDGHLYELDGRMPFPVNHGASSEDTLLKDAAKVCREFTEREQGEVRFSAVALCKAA
Chain of USP16 (Q9Y5T5 whole entry, looked up): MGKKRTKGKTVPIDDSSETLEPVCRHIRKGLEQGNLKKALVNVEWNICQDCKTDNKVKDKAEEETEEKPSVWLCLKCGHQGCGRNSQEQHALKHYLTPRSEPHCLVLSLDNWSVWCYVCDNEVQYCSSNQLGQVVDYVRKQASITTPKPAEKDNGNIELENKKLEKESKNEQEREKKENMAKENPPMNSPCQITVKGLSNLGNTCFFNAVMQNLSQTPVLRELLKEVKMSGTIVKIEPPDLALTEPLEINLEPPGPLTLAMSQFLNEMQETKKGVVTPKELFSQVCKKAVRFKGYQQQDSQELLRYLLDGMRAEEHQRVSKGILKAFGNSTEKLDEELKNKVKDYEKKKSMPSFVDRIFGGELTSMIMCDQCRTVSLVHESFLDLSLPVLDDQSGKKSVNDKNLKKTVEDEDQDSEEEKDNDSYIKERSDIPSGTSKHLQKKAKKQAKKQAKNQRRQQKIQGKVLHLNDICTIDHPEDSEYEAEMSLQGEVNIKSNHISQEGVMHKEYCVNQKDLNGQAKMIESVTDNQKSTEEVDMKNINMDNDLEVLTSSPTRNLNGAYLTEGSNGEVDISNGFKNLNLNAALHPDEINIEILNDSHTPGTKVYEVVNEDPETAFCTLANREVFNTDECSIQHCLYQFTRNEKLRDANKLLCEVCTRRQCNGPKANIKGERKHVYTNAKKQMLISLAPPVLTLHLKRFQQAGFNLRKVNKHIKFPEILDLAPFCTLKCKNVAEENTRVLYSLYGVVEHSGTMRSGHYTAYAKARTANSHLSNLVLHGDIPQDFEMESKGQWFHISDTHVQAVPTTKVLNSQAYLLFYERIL

Cc1nc(CNC(=O)CCl)c2ccccn12.Cl
inactive: OTUD6B -0.000255 | OTUD7B -0.458 | PRPF8 -0.14 | PSMD7 -0.132 | UCHL3 -0.319 | UCHL5 -0.224 | USP10 -0.121 | USP15 -0.398 | USP16 -0.0983
active: UCHL1 -1.12
